Screening data: PubChem BioAssay, The Scripps Research Institute Molecular Screening Center
M1 PAM parental – nonselective activator or artifact in parental CHO-K1 calcium assay; ATP EC20, Fluo-8 calcium fluorescence; 0% at ATP EC20, 100% at ATP max; activation, % at 3 µM; 0.02% of 360,000 active;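 active = activation above the run cutoff, the mean activation of all test compounds plus 3 SD, cut at about 40% in these data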;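 also: peak over basal fluorescence ratio in a 140 s read after ATP addition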
M1 PAM – potentiates human M1 receptor response to acetylcholine; activation, % at 3 µM; 0.088% of 360,000 active; CHO-K1 hM1, Fluo-8 calcium fluorescence, ACh EC20; 0% = ACh EC20, 100% = maximal ACh; P11229; AID 588819; in the data active = activation above about 19%, passing the limit was not always enough
Target sequence (P11229 whole entry, looked up): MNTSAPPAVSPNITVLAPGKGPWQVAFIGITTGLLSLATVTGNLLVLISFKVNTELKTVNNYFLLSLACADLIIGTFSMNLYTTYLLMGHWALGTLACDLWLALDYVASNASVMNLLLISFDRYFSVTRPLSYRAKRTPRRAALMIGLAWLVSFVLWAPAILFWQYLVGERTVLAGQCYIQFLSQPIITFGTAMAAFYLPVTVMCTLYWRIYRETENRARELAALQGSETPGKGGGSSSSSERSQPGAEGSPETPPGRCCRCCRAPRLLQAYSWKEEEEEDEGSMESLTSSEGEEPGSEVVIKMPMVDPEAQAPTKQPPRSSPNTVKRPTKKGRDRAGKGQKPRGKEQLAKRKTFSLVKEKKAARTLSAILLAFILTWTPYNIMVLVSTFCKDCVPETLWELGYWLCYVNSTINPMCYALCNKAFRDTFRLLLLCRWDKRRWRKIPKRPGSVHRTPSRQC
M1 antag – antagonists of human M1 muscarinic receptor | AID 588852 | inhibition, % at 3 µM | P11229 | CHO-K1 hM1, Fluo-8 calcium fluorescence, ACh EC80 antagonist | 1.3% of 360,000 active;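 active = percent inhibition above its own plate's cutoff, namely the mean of that plate's compound wells plus 3 SD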;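 also: peak over basal fluorescence ratio during 140 s after agonist addition; 0% = ACh EC80 plus DMSO and 100% = DMSO alone without agonist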
CHO-K1 Ca antag – counter-screen for M1 antagonists: effect in parental CHO-K1 cells; ATP-induced calcium, Fluo-8 fluorescence; inhibition, % at 3 µM; 0.6% of 360,000 active; AID 602250;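 active = inhibition above a per-plate cutoff, the plate's mean sample inhibition plus 3 SD, cut at about 24% in these data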;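 also: 0% = DMSO plus EC80 ATP and 100% = DMSO alone without ATP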
CHRM1 agonist – activates human CHRM1 receptor. CHO-K1 hM1, Fluo-8 calcium fluorescence, agonist mode; 0% DMSO, 100% acetylcholine EC100. activation, % at 3 µM. 0.33% of 360,000 active. AID 588814;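 active = activation above the run's mean compound activation plus 3 SD, cut at about 16% in these data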;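 also: peak over basal fluorescence ratio within a 140 s kinetic read after compound addition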
CHO-K1 Ca ag – nonselective activator or artifact in parental CHO-K1 cells | Fluo-8 calcium fluorescence; scaled to maximal ATP response, vehicle zero | activation, % at 3 µM | 0.48% of 360,000 active | AID 602248; in the data active = activation above about 15%;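 also: untransfected CHO-K1 host cells lacking M1 receptor as counterscreen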
* = called active by the depositor; . = no result given. Hits are enriched below; roughly 2.3% of the tested compounds scored in any of these assays.

SMILES	M1 PAM parental	M1 PAM	M1 antag	CHO-K1 Ca antag	CHRM1 agonist	CHO-K1 Ca ag
COC(=O)c1c(C(=O)OC)c(-c2ccc(F)cc2)n2c1CS(=O)(=O)C2	1.9	12.8	-17.2	3.7	0.2	0.2
CN(C)c1cccc(C(=O)NNC(=O)C23CC4CC(CC(C4)C2)C3)c1	-9.6	7.4	-11.2	-16.5	-4.8	0.5
COc1ccc(-c2cn(-c3ccc(OC)cc3)c3[n+]2-c2ccccc2CC3)cc1	13.6	-12.8	21.4	8.9	-14.9	1.3
O=C(OCn1nnc2ccccc2c1=O)c1ccc(S(=O)(=O)N2CCOCC2)cc1	16.8	4.9	-3.6	-7.8	-3.6	1.9
S=C(NCc1ccncc1)Nc1cc(Cl)cc(Cl)c1	-13.9	5.2	5.1	27.3*	13.4	13.3
CC(Oc1ccccc1Cl)C(=O)Nc1ccc(S(=O)(=O)N2CCCC2)cc1 (centres undefined)	12.8	-26.6	90.6*	-0.4	-3.5	4.2
COc1ccc(-c2csc(NC(=O)c3ccccc3NS(=O)(=O)c3ccc(F)c(F)c3)n2)cc1	-14.5	-16.0	43.5*	22.9	1.5	15.2*
C=CCn1c(COc2ccc(CC)cc2)nnc1SC/C(O)=C(\C#N)c1nc2ccccc2[nH]1	-7.7	-8.7	15.1	25.9*	-4.1	-0.3
CCC(=O)N1CCN(c2ccc(NC(=O)COc3cccc(C)c3C)cc2)CC1	-3.3	-9.5	15.9	15.0	-4.7	8.6
COc1ccc(-n2nc3cc(C)c(NC(C)=O)cc3n2)cc1	-13.4	-1.8	0.5	30.5*	-4.7	-0.6
Cc1ccc(-c2onc3ccc(C(=O)O)cc23)cc1	7.4	2.2	-1.4	2.7	9.6	18.9*
CC(=O)Oc1ccc2c(c1)c(C(C)=O)c(C)n2C	7.0	4.7	-2.5	-9.5	-1.1	0.5
COc1ccc(C2(c3ccc(OC)cc3)NC(=O)N(CC(=O)Nc3ccc(C(N)=O)cc3)C2=O)cc1	-19.7	-3.7	7.2	4.5	-2.6	-0.8
Cc1ccc([N+](=O)[O-])c(OCCCN2CCC(Cc3ccccc3)CC2)c1	-3.6	-29.4	75.8*	-12.4	-8.8	9.2
Cc1ccc(SCCN2CCC(O)CCC2=O)cc1 (centres undefined)	-15.0	10.8	4.1	-0.3	1.4	-0.2
COC(=O)c1ccc2nccnc2c1	22.7	-4.5	11.7	-10.3	-1.2	0.0
O=C(CCS(=O)(=O)c1ccccc1)N1CCN(c2ccc(F)cc2)CC1	-5.8	2.5	-0.8	3.4	-4.7	0.5
CC(=O)c1ccc(-n2cc(-c3ccc(C(C)(C)C)cc3)[n+]3c2SCCC3)cc1	12.4	-32.2	38.7*	-2.2	-14.4	-0.2
CS(=O)(=O)Cc1ccc(C(=O)NCC2(N3CCCCC3)CCCCC2)cc1	21.6	9.2	-15.4	-8.7	-10.8	0.2
C=CCn1c(N2CCCC2)nc2c1c(=O)[nH]c(=O)n2C	12.7	3.5	-14.3	-18.7	-2.2	0.3
O=C(NCCN1CCN(c2cccc(Cl)c2)CC1)Nc1ccccc1	7.2	-6.9	7.0	-14.2	-2.7	7.5
COc1ccccc1/C=C/C=NC1C(=O)N(c2ccccc2)[N+](C)=C1C (centres undefined)	2.4	-4.2	5.3	-1.8	-6.4	1.2
COc1cccc(-c2nc(-c3ccc4c(c3)-c3ccccc3S4(=O)=O)c(-c3ccccc3)[nH]2)c1OC	-8.7	1.8	5.3	27.3*	1.6	-0.7
CCOC(=O)Cc1csc(NC(=O)Nc2ccc(OC(F)(F)F)cc2)n1	-15.3	-17.4	41.2*	34.3*	5.0	10.4
COc1ccc(/C=C\C(=O)O[C@@H]2C(O)C(O[C@@H]3OC(C)[C@H](O[C@@H]4OCC(O[C@H]5O[C@H](CO)[C@@H](O)C(O)C5O)C(O)C4O)C(O)C3O)[C@H](OC(=O)[C@]34CCC(C)(C)C[C@@H]3C3=CCC5[C@@]6(C)CC(O)C(O[C@@H]7OC(CO)C(O)[C@H](O)[C@H]7O)[C@@](C)(C(=O)O)C6CC[C@@]5(C)[C@]3(CO)CC4)O[C@H]2C)cc1 (some centres undefined)	-19.9	-36.5	84.7*	71.2*	95.2*	90.1*
SMILES	M1 PAM parental	M1 PAM	M1 antag	CHO-K1 Ca antag	CHRM1 agonist	CHO-K1 Ca ag
O=C(NCCCc1ccc(F)cc1)C1CCC(=O)N(CCN2CCOCC2)C1 (centres undefined)	14.9	3.1	-7.6	-10.1	-6.6	2.4
OC(COC(c1ccccc1)c1ccccc1)CN1CCN(c2ccccn2)CC1 (centres undefined)	15.0	-25.6	42.0*	-1.2	-8.0	5.4
CCCCCNCc1ccc(Br)cc1	-11.1	2.8	5.4	0.1	6.7	0.8
FC(F)C(F)(F)c1cc(-c2ccc(Cl)cc2)n[nH]1	16.7	-7.1	11.5	2.1	15.8	18.1*
Cc1ccc(CNC(=O)c2cccnc2Sc2cccc(Cl)c2)cc1	28.7	7.2	-5.9	-16.1	22.4*	6.2
CCN(CC#CCC1(O)c2ccccc2-c2ccccc21)C(C)C	2.4	-22.3	71.0*	1.1	-6.3	-0.2
CC(C)=CCCC(C)CN(C)CCc1ccccn1 (centres undefined)	-6.6	-18.9	41.7*	-3.3	-8.2	0.3
Cc1ccc(S(=O)(=O)NC(=O)C2(C)CCN2C(=O)C2CCCCC2)nc1 (centres undefined)	-5.6	23.1	-7.4	28.2*	8.4	-0.6
O=S(=O)(Nc1nc2ccccc2[nH]1)c1ccc(Cl)cc1	11.3	-25.7	70.0*	5.5	2.2	0.2
COc1ccc(/C=C/C(=O)N/C(=C\c2ccco2)C(=O)NCCc2nc3ccccc3[nH]2)cc1	-12.4	-0.6	-1.2	25.4*	-5.3	1.0
CC1(C)C2CCC(C2)C1(C)NC(=O)CN1CCN(Cc2ccccc2)CC1 (centres undefined)	25.1	-12.1	8.7	-5.1	-7.6	0.9
CN1CCN(c2ccc(NC(=O)c3cccc(OCc4ccccc4)c3)cc2)CC1	11.6	-22.7	-17.0	-4.2	-9.7	0.7
O=C(O)c1ccc(CSc2nc3ccccc3c(=O)n2-c2ccccc2)cc1	25.7	8.0	-14.7	-10.1	-1.8	0.9
O=C(Nc1ccc(N2CCOCC2)c(Cl)c1)c1ccc(Br)o1	-4.0	-15.1	40.7*	11.7	2.5	4.4
C#CC[N+](C)(C)CCCCCCCCCCCC	28.7	-26.4	56.1*	-6.6	-14.0	24.4*
Cc1ccc(C2NC(=O)c3ccccc3N2)c(C)c1 (centres undefined)	10.3	7.1	-18.6	-10.5	2.4	1.8
CC(C)[C@H](NC(N)=O)C(=O)Nc1cccc(S(=O)(=O)NC2=NCCCCC2)c1	7.2	2.1	-1.8	-6.9	-0.5	0.2
